Assay outcomes from PubChem.
The list is not random: actives were taken first. Their share in the collection is about 19%.
HT1080NT lethal – kills 2HG-producing HT-1080-NT fibrosarcoma cells; AID 686970; 360,000 compounds, 1.6% hits; Potency, µM (titrated, usually from 46.1 µM), inactives show at the highest dose activity, negative = less viability, actives largely listed as cytotoxic; HT-1080-NT fibrosarcoma viability, CellTiter-Glo ATP luminescence, 48 h;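 note: NT is the 2HG producing partner of a matched IDH1 knockdown line; potency is the fitted concentration of half-maximal effect; 0% = DMSO-treated cells and -100% = media-only wells without cells; nearly all actives have a fitted effect of over 55% in size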
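Viability of the 2HG-overproducing fibrosarcoma line after 48 hours of compound exposure at 37 degrees C was determined by luminescence with CellTiter-Glo, and concentration-effect curves were then fitted and categorized.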
HT1080 IDH1KD tx – HT-1080 IDH1 knockdown cell toxicity (counter line); HT-1080 IDH1 knockdown viability, ATP luminescence, 48 h; Potency, µM (top dose mostly 46.1 µM), without a hit: at the highest dose activity, negative = toxicity, usual class: cytotoxic; AID 686971; 360,000 compounds, 2% hits;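 note: potency is the fitted concentration of half-maximal effect; 0% = DMSO wells and -100% = cell-free medium wells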
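Assay cells: HT-1080 with IDH1 knockdown, 750 per well, RPMI/5% FBS. Exposure: 48 h at 37 °C following 2 h pre-incubation. Read: CellTiter-Glo luminescence; fitted concentration-response, curve class assigned.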
TDP1 cell noCPT – qHTS for Inhibitors of human tyrosyl-DNA phosphodiesterase 1 (TDP1): qHTS in cells in absence of CPT | DT40 Tdp1-/- hTDP1 cells, no CPT, ATP luminescence, 48 h | Potency, µM (titrated, usually from 46.2 µM), for the others: at the highest dose activity change, negative = growth inhibition, hits mostly inhibitors | 420,000 compounds, 15% hits; note: potency is the fitted concentration of half-maximal effect; nearly all actives have a fitted effect of over 55% in size
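Stably hTDP1-transfected Tdp1-null chicken DT40 cells were treated with library compounds minus camptothecin and grown for at least 48 hr at 37 °C, after which cellular ATP was quantified by luminescence.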
IL1B secr inh – blocks inflammasome-driven IL-1 beta release. THP-1 LPS/ATP IL-1B secretion, AlphaLISA, 16 h; active compounds read low. activity change, % at 57.5 µM. 360,000 compounds, 4.7% hits. AID 743279; in the data active = activity change below about -50%; inconclusive = mostly about -30% to -49%
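Secreted IL-1B measured by AlphaLISA bead assay after 16 h compound exposure of THP-1 cells; compounds (final up to 57.5 uM) added 1 h before LPS (250 ng/mL) and ATP (1.25 mM) stimulation; lower signal means less secretion.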
DT40 TDP1 CPT – growth inhibition of DT40 Tdp1-/-;hTDP1 cells with camptothecin (screen for TDP1 inhibitors); Potency, µM (titrated, usually from 46.2 µM), for inactives: at the highest dose activity change, negative = growth inhibition, most hits filed as inhibitors; chicken DT40 Tdp1-/-;hTDP1 cells + 20 nM CPT, ATP luminescence, 48 h; 420,000 compounds, 12% hits; note: potency is the fitted concentration of half-maximal effect; nearly all actives have a fitted effect of over 55% in size
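Chicken DT40 Tdp1-/- cells complemented with human TDP1, 400 cells/well, exposed to compounds plus 20 nM camptothecin for at least 48 h at 37 C; viability read as ATP content by CellTiter-Glo luminescence.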
* hit, by the source's call; ? = inconclusive; . = no result shown; [ ] = another dose, or the depositor's remark. Unless noted, calls come from the whole dose curve; as a rule, active = well fitted curve in the direction sought with a large enough effect; inconclusive = small, poorly fitted or top-dose-only effect, or another doubt; inactive = no such curve, though single readings can be large; an effect the other way counts as inactive or inconclusive. Unless noted, % is set by controls: 0 for no effect and ±100 for the full control effect.

SMILES	HT1080NT lethal	HT1080 IDH1KD tx	TDP1 cell noCPT	IL1B secr inh	DT40 TDP1 CPT
O=C(Nc1ccc2oc(-c3cccnc3)nc2c1)c1ccc(-c2cccc(Cl)c2)o1	.	.	7.3µM*	.	-78%
Cc1ccccc1N1CCN(Cc2c[nH]c3ccccc23)CC1	?	1.3µM*	6.5µM*	?	3.7µM*
COc1cc2c(cc1O)CC[C@@H]1[C@@H]2CC[C@]2(C)[C@@H](O)CC[C@@H]12	?	?	4.6µM*	-11	1.8µM*
N[C@]1(C(=O)O)CC[C@@H](C(=O)O)C1 (racemic)	.	.	-21%	.	8%
CN1CCC(N(C)c2nc(-c3ccc([N+](=O)[O-])cc3)nc3ccccc23)CC1	?	?	12µM*	-96*	8.2µM*
CC(C)Oc1ccc(CNC(=O)C2CCCN(S(=O)(=O)c3ccc4c(ccn4C)c3)C2)cc1 (configuration not stated)	.	.	21µM*	.	21µM*
COC(=O)C1=C(c2cccc(C#N)c2)C[C@@H]2CC[C@H]1N2C(=O)N1CCc2cc(OC)c(OC)cc2C1	9%	1%	?	4	?
CCCCCCCCCc1ccc(O)cc1	.	.	-12%	.	?
CC/C(=N\N1CCCCCC1)c1c(O)n(-c2ccccc2C)c(=O)[nH]c1=O	3%	4%	15µM*	2	21µM*
Cc1ccc(C(C)C)c(OCC(=O)N2CCN(Cc3nc4cc([N+](=O)[O-])ccc4n3C)CC2)c1	4%	1%	-3%	3	1%
N#CC(C#N)=NNc1ccc(OC(F)(F)F)cc1	.	.	1.1µM*	.	1.1µM*
COCCCn1c(N)c(C(=O)NCc2ccco2)c2nc3ccccc3nc21	-1%	-9%	?	-19	?
COc1cc(C2c3cc4c(c(O)c3CC3COC(=O)C32)OCO4)cc(OC)c1O (configuration not stated)	.	.	?	.	0.071µM*
COc1ccc(Nc2nc(N3CCCC3)nc3ccccc23)c(OC)c1	?	11µM*	?	-99*	?
CCOC(=O)C1=C(Cc2ccc(Cl)cc2)C(=O)c2ccccc2C1=O	11µM*	10µM*	4.6µM*	-89*	4.6µM*
CN1C2CCC1/C(=C/c1ccccn1)C(=O)/C2=C\c1ccccn1	1.2µM*	0.82µM*	0.65µM*	-101*	0.52µM*
COc1ccc(S(=O)(=O)N(C)C[C@H]2Oc3c(NC(=O)NC4CCCCC4)cccc3C(=O)N([C@H](C)CO)C[C@@H]2C)cc1	-3%	-13%	?	-55*	?
Fc1cccc(CNCCc2c[nH]c3ccccc23)c1	1%	2%	?	?	?
NCCCCC(NC(CCc1ccccc1)C(=O)O)C(=O)N1CCCC1C(=O)O (configuration not stated)	.	.	5%	.	14%
CN1CCN=C(c2ccccc2)c2cc(Cl)ccc21	.	.	-86%	.	-88%
CCC[C@H](N[C@@H](CCC)[C@H](O)c1ccccc1)[C@H](O)c1ccccc1	-18%	-19%	23µM*	-58*	26µM*
O=c1c(C=NCCN2CCNCC2)c(O)n(C2CCCCC2)c(=O)n1C1CCCCC1	20µM*	?	?	-61*	16µM*
N#CCCN(C(=O)COC(=O)c1ccc2c(c1)NC(=O)CS2)c1ccc2c(c1)OCCO2	-10%	-14%	?	-3	-17%
C=CCn1c(C)c(C=C2C(=O)NC(=O)NC2=O)c2ccccc21	-10%	-4%	?	4	?
Cc1cc(N(CCCl)CCCl)ccc1C=Cc1ccncn1	-5%	?	4.6µM*	-15	2.6µM*
SMILES	HT1080NT lethal	HT1080 IDH1KD tx	TDP1 cell noCPT	IL1B secr inh	DT40 TDP1 CPT
Cc1nnc(NC(=O)c2cccn(Cc3ccccc3)c2=O)s1	.	.	-11%	.	2%
CCC1([N+](=O)[O-])COP(N)(=O)OC1 (configuration not stated)	7%	24%	-21%	-5	?
O=C(c1ccc(Cl)cc1)C1CCCN(Cc2ccc3ncccc3c2)C1 (configuration not stated)	-23%	-28%	16µM*	-11	15µM*
CCOc1cccc(=NC2CCCCC2)c2c(C)n(C)c(C)c12	21µM*	13µM*	2.6µM*	-97*	4.1µM*
CCOc1ccc(C(=O)OC2CC3CCC(C2)N3C)cc1 (configuration not stated)	0%	-1%	?	18	-15%
O=C(O)c1c[nH]c2ccc(S(=O)(=O)N(CCCl)CCCl)cc12	5%	2%	-2%	0	-5%
COCCCn1c(N)c(C(=O)Nc2sc3c(c2C(=O)OC)CCCC3)c2nc3ccccc3nc21	0%	15%	18µM*	-72*	?
O=c1[nH]c2ccccc2o1	3%	-2%	-7%	26	9%
CC[C@]1(O)CC(O[C@@H]2CC(N(C)C)C(O)C(C)O2)c2c(cc3c(c2O)C(=O)c2c(O)cccc2C3=O)C1C(=O)OC (some centres not stated)	.	.	0.58µM*	.	0.82µM*
